What was measured:
Experiment in all cases: log2 ratio of Biotin-Ahx-Ub-VS probe labelling (fragment/DMSO); higher = less target engagement (more negative = stronger competition), active = hit call of the paper (q ≤ 0.05, log2 ratio ≤ -1)
Settings in all cases: compound concentration: 200 uM; treatment time: 3 h
USP42 = target: T1, USP42 (UniProt Q9H9J4)
T1 sequence (whole entry): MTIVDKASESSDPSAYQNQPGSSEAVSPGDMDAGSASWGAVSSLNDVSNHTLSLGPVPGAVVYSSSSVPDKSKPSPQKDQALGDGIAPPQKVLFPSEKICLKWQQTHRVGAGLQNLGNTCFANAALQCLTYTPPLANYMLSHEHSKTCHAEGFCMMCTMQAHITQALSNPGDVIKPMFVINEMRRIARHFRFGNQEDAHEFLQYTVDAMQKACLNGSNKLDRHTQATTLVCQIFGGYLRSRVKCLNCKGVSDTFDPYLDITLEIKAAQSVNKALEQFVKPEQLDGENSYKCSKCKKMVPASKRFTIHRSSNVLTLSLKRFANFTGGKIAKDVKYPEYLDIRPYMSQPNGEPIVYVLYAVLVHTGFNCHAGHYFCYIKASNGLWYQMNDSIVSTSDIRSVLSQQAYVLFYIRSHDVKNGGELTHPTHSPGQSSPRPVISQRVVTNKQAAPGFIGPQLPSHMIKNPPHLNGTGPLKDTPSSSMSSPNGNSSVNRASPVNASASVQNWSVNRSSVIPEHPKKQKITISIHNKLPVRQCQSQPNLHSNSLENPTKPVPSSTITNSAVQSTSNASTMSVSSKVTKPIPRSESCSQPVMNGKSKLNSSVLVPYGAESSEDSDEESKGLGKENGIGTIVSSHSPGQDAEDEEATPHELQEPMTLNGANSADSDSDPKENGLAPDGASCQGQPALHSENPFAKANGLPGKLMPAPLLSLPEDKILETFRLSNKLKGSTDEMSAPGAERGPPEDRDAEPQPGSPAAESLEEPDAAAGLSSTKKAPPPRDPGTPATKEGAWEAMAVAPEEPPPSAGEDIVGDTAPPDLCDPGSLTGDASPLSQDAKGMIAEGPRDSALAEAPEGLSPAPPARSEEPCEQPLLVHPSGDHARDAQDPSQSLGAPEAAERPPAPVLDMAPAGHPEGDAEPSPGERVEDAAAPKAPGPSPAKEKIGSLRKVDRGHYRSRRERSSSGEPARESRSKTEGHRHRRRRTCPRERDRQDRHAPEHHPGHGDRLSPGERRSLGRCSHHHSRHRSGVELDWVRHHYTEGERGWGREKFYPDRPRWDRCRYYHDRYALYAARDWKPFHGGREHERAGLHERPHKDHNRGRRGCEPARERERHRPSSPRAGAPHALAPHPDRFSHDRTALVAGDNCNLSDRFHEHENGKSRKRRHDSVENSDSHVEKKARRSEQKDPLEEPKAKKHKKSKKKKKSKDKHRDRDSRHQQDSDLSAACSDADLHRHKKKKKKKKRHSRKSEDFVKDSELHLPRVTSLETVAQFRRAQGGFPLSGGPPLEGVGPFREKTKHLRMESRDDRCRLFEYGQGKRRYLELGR
In short: (§1)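 HEK293T lysate, 495 µg per sample in Tris/CHAPS/IGEPAL buffer with protease inhibitors, was treated in triplicate with fragment at 200 µM or vehicle for 3 h and then with Biotin-Ahx-Ub-VS at 0.5 µM final for 1 h. Labelled DUBs were NeutrAvidin-enriched, digested with LysC and trypsin, and run by diaPASEF LC-MS/MS. Spectronaut label-free quantities were global-median-normalised, and values are average log2 fragment/vehicle ratios by unpaired t-test on proteins with ≥2 unique peptides.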

USP46 = USP46 (UniProt P62068)
In short: as §1

USP47 = target: T2, USP47 (UniProt Q96K76)
T2 sequence (whole entry): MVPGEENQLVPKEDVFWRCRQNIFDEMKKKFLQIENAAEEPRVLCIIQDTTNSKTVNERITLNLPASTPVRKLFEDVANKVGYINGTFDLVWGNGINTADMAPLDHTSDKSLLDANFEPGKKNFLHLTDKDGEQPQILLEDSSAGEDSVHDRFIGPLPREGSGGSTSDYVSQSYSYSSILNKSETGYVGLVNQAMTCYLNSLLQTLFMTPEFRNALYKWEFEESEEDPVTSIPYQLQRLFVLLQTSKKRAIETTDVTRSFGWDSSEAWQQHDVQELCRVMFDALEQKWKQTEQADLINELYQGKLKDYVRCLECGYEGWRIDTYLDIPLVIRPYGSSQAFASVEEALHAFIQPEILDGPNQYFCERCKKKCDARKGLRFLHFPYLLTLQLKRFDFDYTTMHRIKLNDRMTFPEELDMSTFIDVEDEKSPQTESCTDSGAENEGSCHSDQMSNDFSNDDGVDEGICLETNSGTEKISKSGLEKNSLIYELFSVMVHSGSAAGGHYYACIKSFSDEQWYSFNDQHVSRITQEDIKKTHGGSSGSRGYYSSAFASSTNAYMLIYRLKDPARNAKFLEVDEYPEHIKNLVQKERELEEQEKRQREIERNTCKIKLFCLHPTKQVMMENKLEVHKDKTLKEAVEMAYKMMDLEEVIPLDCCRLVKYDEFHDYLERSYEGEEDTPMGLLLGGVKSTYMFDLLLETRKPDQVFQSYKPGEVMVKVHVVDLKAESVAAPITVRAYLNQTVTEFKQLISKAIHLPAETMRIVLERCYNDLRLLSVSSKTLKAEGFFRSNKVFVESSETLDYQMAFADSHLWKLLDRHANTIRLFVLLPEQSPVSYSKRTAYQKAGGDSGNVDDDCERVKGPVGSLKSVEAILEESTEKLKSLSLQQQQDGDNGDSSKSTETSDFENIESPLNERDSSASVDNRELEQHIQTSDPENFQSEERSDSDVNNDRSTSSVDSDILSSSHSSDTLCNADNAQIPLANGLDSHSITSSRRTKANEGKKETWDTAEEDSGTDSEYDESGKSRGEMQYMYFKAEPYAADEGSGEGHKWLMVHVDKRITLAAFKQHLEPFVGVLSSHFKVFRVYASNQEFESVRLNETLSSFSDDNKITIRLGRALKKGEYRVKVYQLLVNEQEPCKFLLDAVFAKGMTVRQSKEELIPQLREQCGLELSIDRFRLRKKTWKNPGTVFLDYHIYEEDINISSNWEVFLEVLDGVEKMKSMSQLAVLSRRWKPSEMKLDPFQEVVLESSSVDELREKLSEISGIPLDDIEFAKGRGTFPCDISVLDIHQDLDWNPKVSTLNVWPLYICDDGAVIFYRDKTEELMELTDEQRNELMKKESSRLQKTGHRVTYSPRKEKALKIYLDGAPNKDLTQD
In short: as §1

USP48 = target: T3, USP48 (UniProt Q86UV5)
T3 sequence (whole entry): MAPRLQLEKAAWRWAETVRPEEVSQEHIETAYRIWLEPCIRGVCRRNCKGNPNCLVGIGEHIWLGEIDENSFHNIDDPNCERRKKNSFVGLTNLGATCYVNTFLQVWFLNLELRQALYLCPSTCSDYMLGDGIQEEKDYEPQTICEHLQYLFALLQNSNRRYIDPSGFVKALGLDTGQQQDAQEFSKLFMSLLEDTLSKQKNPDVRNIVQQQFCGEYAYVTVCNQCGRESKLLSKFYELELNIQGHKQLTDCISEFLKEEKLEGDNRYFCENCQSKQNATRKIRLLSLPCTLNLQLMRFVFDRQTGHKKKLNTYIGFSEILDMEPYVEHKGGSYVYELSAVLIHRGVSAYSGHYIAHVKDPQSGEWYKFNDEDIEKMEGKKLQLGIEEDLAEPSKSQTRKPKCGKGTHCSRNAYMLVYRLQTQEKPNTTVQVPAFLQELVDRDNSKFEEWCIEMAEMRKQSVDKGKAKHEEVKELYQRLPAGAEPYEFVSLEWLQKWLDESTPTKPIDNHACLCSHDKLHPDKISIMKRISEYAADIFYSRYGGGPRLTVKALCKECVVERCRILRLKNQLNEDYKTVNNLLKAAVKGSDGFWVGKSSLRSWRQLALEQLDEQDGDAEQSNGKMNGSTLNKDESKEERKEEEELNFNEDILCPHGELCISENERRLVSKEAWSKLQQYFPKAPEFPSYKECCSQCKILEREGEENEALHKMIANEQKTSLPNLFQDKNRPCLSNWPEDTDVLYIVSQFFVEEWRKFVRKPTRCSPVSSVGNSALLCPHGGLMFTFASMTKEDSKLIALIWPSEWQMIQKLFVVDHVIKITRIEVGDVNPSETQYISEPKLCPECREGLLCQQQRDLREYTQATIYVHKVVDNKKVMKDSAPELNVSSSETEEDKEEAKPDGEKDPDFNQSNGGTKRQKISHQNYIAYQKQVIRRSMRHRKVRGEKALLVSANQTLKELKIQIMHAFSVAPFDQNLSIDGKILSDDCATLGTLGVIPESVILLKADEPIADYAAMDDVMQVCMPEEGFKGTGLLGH
In short: as §1

USP5 = target: T4, USP5 (UniProt P45974)
T4 sequence (whole entry): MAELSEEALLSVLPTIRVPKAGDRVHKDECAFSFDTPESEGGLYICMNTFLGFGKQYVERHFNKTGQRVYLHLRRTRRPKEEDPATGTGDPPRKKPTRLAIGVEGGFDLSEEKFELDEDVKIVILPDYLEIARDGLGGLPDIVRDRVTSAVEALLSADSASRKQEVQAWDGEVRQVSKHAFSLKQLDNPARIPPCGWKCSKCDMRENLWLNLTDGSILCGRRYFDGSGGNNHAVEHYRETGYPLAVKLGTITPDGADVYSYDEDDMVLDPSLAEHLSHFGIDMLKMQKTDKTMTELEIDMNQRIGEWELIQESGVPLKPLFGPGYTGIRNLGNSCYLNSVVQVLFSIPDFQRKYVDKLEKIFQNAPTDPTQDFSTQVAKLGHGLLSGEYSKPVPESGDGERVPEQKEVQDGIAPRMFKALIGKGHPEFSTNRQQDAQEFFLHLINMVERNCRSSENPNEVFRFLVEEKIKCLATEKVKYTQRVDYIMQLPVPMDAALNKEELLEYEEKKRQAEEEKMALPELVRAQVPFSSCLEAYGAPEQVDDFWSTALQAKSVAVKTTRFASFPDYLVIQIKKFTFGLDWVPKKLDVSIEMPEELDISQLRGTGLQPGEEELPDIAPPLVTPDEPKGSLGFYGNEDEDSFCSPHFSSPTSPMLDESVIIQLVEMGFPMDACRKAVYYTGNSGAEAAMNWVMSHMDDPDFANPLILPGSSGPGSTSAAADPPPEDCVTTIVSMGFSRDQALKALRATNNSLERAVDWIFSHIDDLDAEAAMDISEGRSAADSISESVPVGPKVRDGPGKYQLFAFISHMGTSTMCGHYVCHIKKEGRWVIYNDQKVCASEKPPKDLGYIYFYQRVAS
In short: as §1

USP54 = USP54 (UniProt Q70EL1)
In short: as §1

USP7 = USP7 (UniProt Q93009)
In short: as §1

USP8 = target: T5, USP8 (UniProt P40818)
T5 sequence (whole entry): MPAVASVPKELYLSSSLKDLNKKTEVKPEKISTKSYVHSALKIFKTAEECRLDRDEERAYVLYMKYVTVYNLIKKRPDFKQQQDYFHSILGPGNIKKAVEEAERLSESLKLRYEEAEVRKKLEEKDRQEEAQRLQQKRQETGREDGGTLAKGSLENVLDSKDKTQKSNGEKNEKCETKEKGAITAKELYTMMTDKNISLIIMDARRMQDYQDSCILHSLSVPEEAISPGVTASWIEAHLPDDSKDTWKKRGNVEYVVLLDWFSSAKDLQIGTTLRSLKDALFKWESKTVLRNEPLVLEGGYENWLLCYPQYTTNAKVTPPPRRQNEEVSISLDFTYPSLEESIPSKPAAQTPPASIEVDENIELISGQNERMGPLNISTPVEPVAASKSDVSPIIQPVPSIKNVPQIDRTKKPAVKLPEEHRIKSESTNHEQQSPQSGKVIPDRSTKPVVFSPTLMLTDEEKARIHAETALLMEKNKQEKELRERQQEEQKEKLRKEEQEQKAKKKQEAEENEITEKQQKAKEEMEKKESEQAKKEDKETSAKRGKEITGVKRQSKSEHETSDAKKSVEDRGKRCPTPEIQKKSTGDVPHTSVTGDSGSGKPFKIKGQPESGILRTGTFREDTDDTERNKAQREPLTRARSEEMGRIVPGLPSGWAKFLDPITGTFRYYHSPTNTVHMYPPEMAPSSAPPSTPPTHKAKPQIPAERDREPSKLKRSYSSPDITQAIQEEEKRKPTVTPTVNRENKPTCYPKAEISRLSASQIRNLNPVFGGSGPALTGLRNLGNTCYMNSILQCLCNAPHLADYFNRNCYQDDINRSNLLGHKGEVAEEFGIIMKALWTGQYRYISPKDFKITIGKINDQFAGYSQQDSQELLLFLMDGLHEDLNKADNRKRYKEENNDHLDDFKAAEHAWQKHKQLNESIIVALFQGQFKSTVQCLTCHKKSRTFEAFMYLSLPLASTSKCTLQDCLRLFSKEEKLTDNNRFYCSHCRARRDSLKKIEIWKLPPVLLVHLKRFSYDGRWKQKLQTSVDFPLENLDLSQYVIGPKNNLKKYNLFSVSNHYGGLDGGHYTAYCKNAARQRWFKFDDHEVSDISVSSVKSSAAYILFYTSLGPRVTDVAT
In short: as §1

Measured: log2 ratio of Biotin-Ahx-Ub-VS probe labelling

Chain of USP7 (Q93009 whole entry, looked up): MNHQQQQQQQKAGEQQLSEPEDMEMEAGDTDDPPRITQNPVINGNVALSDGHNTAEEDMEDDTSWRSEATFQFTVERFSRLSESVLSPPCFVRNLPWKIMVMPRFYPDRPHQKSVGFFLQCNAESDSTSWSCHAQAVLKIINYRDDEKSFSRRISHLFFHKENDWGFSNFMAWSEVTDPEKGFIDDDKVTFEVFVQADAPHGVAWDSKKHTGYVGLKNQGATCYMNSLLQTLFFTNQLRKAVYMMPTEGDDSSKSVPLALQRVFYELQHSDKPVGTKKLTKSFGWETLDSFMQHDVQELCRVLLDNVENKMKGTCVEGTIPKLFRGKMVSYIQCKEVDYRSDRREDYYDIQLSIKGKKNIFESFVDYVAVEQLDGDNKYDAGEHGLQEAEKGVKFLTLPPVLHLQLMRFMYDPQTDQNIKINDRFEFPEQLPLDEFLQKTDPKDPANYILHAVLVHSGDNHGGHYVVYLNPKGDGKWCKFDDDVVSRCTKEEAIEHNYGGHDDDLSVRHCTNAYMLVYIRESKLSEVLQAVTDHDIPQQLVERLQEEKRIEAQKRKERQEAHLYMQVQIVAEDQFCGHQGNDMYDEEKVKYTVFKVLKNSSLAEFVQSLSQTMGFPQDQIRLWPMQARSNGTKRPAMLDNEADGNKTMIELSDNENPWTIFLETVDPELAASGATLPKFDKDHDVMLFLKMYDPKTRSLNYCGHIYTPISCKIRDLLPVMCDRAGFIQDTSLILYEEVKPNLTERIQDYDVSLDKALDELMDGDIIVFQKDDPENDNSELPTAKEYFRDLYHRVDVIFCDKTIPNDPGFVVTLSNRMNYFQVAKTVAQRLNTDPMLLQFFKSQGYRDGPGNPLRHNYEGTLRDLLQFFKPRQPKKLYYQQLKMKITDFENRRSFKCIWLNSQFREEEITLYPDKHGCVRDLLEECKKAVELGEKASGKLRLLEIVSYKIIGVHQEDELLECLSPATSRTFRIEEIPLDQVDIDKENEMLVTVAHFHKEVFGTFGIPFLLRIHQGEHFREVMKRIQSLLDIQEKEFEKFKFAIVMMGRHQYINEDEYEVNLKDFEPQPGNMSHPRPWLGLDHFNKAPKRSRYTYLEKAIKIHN
Chain of USP46 (P62068 whole entry): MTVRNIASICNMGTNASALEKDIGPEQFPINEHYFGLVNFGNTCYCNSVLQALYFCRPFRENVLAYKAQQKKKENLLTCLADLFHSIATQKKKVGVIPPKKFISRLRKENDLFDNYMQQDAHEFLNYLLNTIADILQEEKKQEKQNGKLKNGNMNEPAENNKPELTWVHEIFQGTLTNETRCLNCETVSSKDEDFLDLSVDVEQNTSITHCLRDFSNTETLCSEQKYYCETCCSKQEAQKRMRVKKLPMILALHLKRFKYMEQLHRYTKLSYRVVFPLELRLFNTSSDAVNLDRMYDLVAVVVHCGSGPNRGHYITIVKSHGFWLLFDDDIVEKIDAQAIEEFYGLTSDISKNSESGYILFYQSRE
Chain of USP54 (Q70EL1 whole entry): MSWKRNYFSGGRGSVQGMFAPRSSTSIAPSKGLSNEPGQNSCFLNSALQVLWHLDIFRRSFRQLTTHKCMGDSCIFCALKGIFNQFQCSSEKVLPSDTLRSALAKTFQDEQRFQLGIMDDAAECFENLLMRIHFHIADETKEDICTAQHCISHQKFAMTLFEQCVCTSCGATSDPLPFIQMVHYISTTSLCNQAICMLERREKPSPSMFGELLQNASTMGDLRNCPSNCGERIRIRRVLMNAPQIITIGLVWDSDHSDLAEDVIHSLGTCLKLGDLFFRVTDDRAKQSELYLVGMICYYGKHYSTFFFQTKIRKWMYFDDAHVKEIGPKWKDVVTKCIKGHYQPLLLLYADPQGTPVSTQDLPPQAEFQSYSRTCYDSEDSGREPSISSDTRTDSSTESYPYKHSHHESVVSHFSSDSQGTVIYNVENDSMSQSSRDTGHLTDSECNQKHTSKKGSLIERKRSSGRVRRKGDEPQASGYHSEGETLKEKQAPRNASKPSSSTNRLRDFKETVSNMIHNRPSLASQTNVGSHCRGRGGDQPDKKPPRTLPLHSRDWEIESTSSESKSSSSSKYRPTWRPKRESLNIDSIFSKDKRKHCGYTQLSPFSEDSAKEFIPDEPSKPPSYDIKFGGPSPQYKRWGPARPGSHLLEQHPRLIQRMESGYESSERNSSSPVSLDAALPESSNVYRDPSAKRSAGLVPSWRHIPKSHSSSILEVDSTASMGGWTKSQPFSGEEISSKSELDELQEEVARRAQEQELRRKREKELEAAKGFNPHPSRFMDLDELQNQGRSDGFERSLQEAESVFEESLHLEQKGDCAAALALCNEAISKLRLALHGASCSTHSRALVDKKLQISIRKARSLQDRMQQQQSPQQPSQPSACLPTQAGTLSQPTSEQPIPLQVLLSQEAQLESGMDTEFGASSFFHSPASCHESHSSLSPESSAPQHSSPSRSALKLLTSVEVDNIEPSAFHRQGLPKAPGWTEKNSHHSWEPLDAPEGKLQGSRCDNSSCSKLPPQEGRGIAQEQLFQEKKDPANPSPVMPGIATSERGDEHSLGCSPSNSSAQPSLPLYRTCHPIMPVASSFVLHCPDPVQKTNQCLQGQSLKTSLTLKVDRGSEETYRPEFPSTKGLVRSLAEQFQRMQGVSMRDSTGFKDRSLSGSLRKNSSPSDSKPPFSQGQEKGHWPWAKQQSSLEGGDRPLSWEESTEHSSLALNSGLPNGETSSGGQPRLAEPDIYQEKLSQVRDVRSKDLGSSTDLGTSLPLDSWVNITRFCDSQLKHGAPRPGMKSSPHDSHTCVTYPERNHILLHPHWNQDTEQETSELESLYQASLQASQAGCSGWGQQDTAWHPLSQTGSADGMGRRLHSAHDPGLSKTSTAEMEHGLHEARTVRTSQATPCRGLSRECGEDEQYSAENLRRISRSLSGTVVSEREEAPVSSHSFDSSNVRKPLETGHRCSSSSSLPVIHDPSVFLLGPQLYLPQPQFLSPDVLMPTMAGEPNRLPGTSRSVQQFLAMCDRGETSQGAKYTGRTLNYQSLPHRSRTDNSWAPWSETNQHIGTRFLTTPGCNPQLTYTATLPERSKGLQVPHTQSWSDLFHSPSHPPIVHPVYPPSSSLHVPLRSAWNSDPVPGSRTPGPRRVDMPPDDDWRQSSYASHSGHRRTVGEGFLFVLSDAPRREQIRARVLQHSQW

Cl.Cn1c(CNC(=O)CCl)nc2cccnc21
inactive: USP42 -0.141 | USP46 -0.0593 | USP47 -0.0713 | USP48 -0.0748 | USP5 -0.0112 | USP54 0.0986 | USP7 -0.133 | USP8 -0.0336

From the supplement of paper PMC11732987, “Enantioselective OTUD7B fragment discovery through chemoproteomics screening and high-throughput optimisation” (Communications Chemistry, 2025)
